Laboratory results taken from PubChem BioAssay (NCI).
About 79,000 compounds went through this panel and 15% of them were active in at least one assay; those are over-represented in the sample as a whole. Calls of active or inactive are those of the source. No stated cut-off is given here; in the data, active means growth inhibition above about 70%; inactive means the rest.

Key:
[1] = NCI Yeast Anticancer Drug Screen. Data for the rad52 strain (AID 147);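 further: 0% = growth of vehicle-treated control cultures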; conditions: S. cerevisiae rad52 mutant growth inhibition, hits give high values
How it was run: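 DNA repair-defective yeast; compound exposure; growth scored against vehicle controls.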

[2] = NCI Yeast Anticancer Drug Screen. Data for the wt1 strain (AID 149);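 further: 0% = growth of vehicle-treated wt1 cultures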; conditions: S. cerevisiae wt1 strain (SPY 50644) growth inhibition, hits give high values
How it was run: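 Measured: growth of wt1 yeast under compound versus vehicle treatment, reported as inhibition.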

[3] = NCI Yeast Anticancer Drug Screen. Data for the rad50EPP+ strain (AID 151);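 further: 0% = growth of vehicle-treated control cultures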; conditions: S. cerevisiae rad50 mutant strain, hits give high values
How it was run: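 rad50EPP+ yeast treated with test compounds. Readout: growth vs vehicle control.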

[4] = NCI Yeast Anticancer Drug Screen. Data for the mgt1 strain (AID 153); conditions: S. cerevisiae mgt1 mutant growth inhibition, hits give high values
How it was run: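 Growth inhibition relative to vehicle controls was scored for the mgt1 yeast strain after compound exposure.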

[5] = NCI Yeast Anticancer Drug Screen. Data for the rad50 strain (AID 155);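 further: 0% = growth of vehicle-only cultures of the same strain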; conditions: S. cerevisiae rad50 strain growth inhibition, hits give high values
How it was run: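 Growth of the mutant yeast was measured after compound exposure and referenced to vehicle-treated cultures.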

[6] = NCI Yeast Anticancer Drug Screen. Data for the mec2-1 strain (AID 157); conditions: S. cerevisiae mec2-1 strain, hits give high values
How it was run: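 Growth inhibition is read against vehicle-treated controls after compound exposure of the mec2-1 yeast strain, which is defective in DNA damage repair or cell cycle control.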

[7] = NCI Yeast Anticancer Drug Screen. Data for the rad14 strain (AID 159);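 further: 0% = growth of vehicle-treated control cultures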; conditions: S. cerevisiae rad14 strain growth inhibition, hits give high values
How it was run: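 Here, inhibition of yeast growth was measured after compound exposure, using a strain with a genetic defect in DNA damage repair and vehicle-treated cultures as the reference.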

[8] = NCI Yeast Anticancer Drug Screen. Data for the sgs1 mgt1 strain (AID 161);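 further: 0% = growth of cultures given vehicle only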; conditions: S. cerevisiae sgs1 mgt1 strain, hits give high values
How it was run: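 Yeast cells carrying a defined DNA-repair defect were exposed to test compounds. Growth inhibition was measured relative to vehicle-treated controls.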

[9] = NCI Yeast Anticancer Drug Screen. Data for the cln2 rad14 strain (AID 165);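 further: 0% = growth equal to vehicle treated cultures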; conditions: S. cerevisiae cln2 rad14 strain, hits give high values
How it was run: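 Growth inhibition, relative to vehicle-treated controls, is the read-out. The test organism is a yeast strain with defined genetic alterations, cln2 rad14.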

[10] = NCI Yeast Anticancer Drug Screen. Data for the bub3 strain (AID 167); conditions: S. cerevisiae bub3 mutant strain, hits give high values
How it was run: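 Whole-cell yeast assay. The mutant strain was incubated with compounds, and growth inhibition was determined by comparison with vehicle-treated cells.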

[11] = NCI Yeast Anticancer Drug Screen. Data for the wt2 strain (AID 169);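 further: 0% = growth of vehicle-treated yeast cultures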; conditions: S. cerevisiae wt2 strain growth inhibition, hits give high values
How it was run: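 Compound exposure of yeast; growth compared with vehicle controls; inhibition reported.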

[12] = NCI Yeast Anticancer Drug Screen. Data for the sgs1 strain (AID 173);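 further: 0% = growth of vehicle-only control cultures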; conditions: S. cerevisiae sgs1 mutant, hits give high values
How it was run: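 Compounds applied to genetically altered yeast; growth compared with vehicle-treated cultures to give % inhibition.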

[13] = NCI Yeast Anticancer Drug Screen. Data for the mlh1 rad18 strain (AID 175); conditions: S. cerevisiae mlh1 rad18 strain growth inhibition, hits give high values
How it was run: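 Cells of a genetically altered yeast strain, deficient in DNA damage repair, were treated with compound. Their growth was then compared with that of vehicle-treated cultures to give inhibition.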

[14] = NCI Yeast Anticancer Drug Screen. Data for the rad18 strain (AID 177); conditions: S. cerevisiae rad18 mutant growth inhibition, hits give high values
How it was run: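 Compounds are applied to a repair-deficient yeast strain, and growth is compared with that of vehicle-treated cultures to give percent inhibition.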

[15] = NCI Yeast Anticancer Drug Screen. Data for the CLN2oe strain (AID 163);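 further: 0% = growth of vehicle-only control cultures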; conditions: S. cerevisiae CLN2oe strain, hits give high values
How it was run: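 Compound-treated yeast; growth vs vehicle ctrl = % inhibition. Genetically altered strain (cell-cycle control).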

[16] = NCI Yeast Anticancer Drug Screen. Data for the mlh1 strain (AID 171);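 further: 0% = growth of vehicle-treated control cultures of the same strain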; conditions: S. cerevisiae mlh1 strain growth inhibition, hits give high values
How it was run: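 Compounds are applied to a genetically altered yeast strain, and its growth is compared with that of vehicle-treated cultures to give percent inhibition.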

[17] = at 5.0 µM (retest, dose inferred, filed as 0.5)
[18] = at 50.0 µM (retest, dose inferred, filed as 5.0)

Measured: growth inhibition

NC(N)=NS(=O)(=O)c1ccc(Nc2c3ccccc3nc3c(C(=O)NC(CO)(CO)CO)cccc23)cc1
inactive: [1]; at 1.2 µM 1% | [1]; at 3.7 µM 9% | [1]; at 11.0 µM 25% | [1]; at 33.0 µM 66% | [2]; at 1.2 µM -1% | [2]; at 3.7 µM 0% | [2]; at 11.0 µM 0% | [2]; at 33.0 µM -1% | [2]; at 100.0 µM 2% | [3]; at 1.2 µM 1% | [3]; at 3.7 µM 5% | [3]; at 11.0 µM 15% | [3]; at 33.0 µM 44% | [4]; at 1.2 µM 2% | [4]; at 3.7 µM -1% | [4]; at 11.0 µM -2% | [4]; at 33.0 µM 1% | [4]; at 100.0 µM 4% | [5]; at 1.2 µM 3% | [5]; at 3.7 µM 9% | [5]; [17] 6% | [5]; at 11.0 µM 27% | [5]; at 33.0 µM 64% | [6]; at 1.2 µM -1% | [6]; at 3.7 µM -1% | [6]; [17] 1% | [6]; at 11.0 µM 1% | [6]; at 33.0 µM 3% | [6]; [18] -13% | [6]; at 50.0 µM 8.65% | [6]; at 100.0 µM 13% | [7]; at 1.2 µM -1% | [7]; at 3.7 µM 3% | [7]; at 11.0 µM 3% | [7]; at 33.0 µM 3% | [7]; at 100.0 µM 10% | [8]; [17] 8% | [8]; [18] -3% | [8]; at 50.0 µM -20.5% | [9]; [17] 35% | [9]; [18] 3% | [9]; at 50.0 µM -9.45% | [10]; at 1.2 µM -1% | [10]; at 3.7 µM 2% | [10]; [17] -11% | [10]; at 11.0 µM 2% | [10]; at 33.0 µM 0% | [10]; [18] 15% | [10]; at 50.0 µM -5.3% | [10]; at 100.0 µM -2% | [11]; at 1.2 µM -1% | [11]; at 3.7 µM -2% | [11]; at 11.0 µM -1% | [11]; at 33.0 µM -1% | [11]; at 100.0 µM 4% | [12]; at 1.2 µM -1% | [12]; at 3.7 µM 1% | [12]; at 11.0 µM 2% | [12]; at 33.0 µM 2% | [12]; at 100.0 µM 8% | [13]; [17] 12% | [13]; [18] 12% | [13]; at 50.0 µM 15.7% | [14]; at 1.2 µM -3% | [14]; at 3.7 µM 0% | [14]; at 11.0 µM -1% | [14]; at 33.0 µM 2% | [14]; at 100.0 µM 9%
active: [1]; at 100.0 µM 91% | [3]; at 100.0 µM 85% | [5]; [18] 94% | [5]; at 50.0 µM 70.8% | [5]; at 100.0 µM 89%

O=C1NC(c2cccc(OCc3ccccc3)c2)Nc2ccccc21 (stereo not drawn)
inactive: [1]; at 1.2 µM 16% | [1]; at 3.7 µM 20% | [1]; at 11.0 µM 19% | [1]; at 33.0 µM 14% | [1]; at 100.0 µM 6% | [2]; at 1.2 µM -10% | [2]; at 3.7 µM -20% | [2]; at 11.0 µM -22% | [2]; at 33.0 µM -26% | [2]; at 100.0 µM -5% | [3]; at 1.2 µM -3% | [3]; at 3.7 µM 10% | [3]; at 11.0 µM 0% | [3]; at 33.0 µM 6% | [3]; at 100.0 µM 16% | [4]; at 1.2 µM -7% | [4]; at 3.7 µM -19% | [4]; at 11.0 µM -35% | [4]; at 33.0 µM -22% | [4]; at 100.0 µM -51% | [5]; at 1.2 µM 12% | [5]; at 3.7 µM 12% | [5]; [17] 49% | [5]; at 11.0 µM 8% | [5]; at 33.0 µM 6% | [5]; at 100.0 µM -9% | [6]; at 1.2 µM 13% | [6]; at 3.7 µM 11% | [6]; [17] 42% | [6]; at 11.0 µM 6% | [6]; at 33.0 µM 5% | [6]; at 100.0 µM 0% | [7]; at 1.2 µM -6% | [7]; at 3.7 µM -14% | [7]; at 11.0 µM -11% | [7]; at 33.0 µM -19% | [7]; at 100.0 µM -17% | [15]; at 1.2 µM -4% | [15]; at 3.7 µM -9% | [15]; at 11.0 µM -5% | [15]; at 33.0 µM -7% | [15]; at 100.0 µM 1% | [9]; [17] 35% | [9]; [18] 38% | [9]; at 50.0 µM 32.5% | [10]; at 1.2 µM 6% | [10]; at 3.7 µM 14% | [10]; [17] 20% | [10]; at 11.0 µM 8% | [10]; at 33.0 µM 4% | [10]; [18] 32% | [10]; at 50.0 µM 67.8% | [10]; at 100.0 µM 1% | [11]; at 1.2 µM -5% | [11]; at 3.7 µM -11% | [11]; at 11.0 µM -7% | [11]; at 33.0 µM -14% | [11]; at 100.0 µM 3% | [16]; at 1.2 µM 1% | [16]; at 3.7 µM 1% | [16]; at 11.0 µM 5% | [16]; at 33.0 µM -4% | [16]; at 100.0 µM -14% | [12]; at 1.2 µM 2% | [12]; at 3.7 µM 0% | [12]; at 11.0 µM -7% | [12]; at 33.0 µM -6% | [12]; at 100.0 µM -14% | [13]; [17] 36% | [13]; at 50.0 µM 65.2% | [14]; at 1.2 µM -6% | [14]; at 3.7 µM -18% | [14]; at 11.0 µM -26% | [14]; at 33.0 µM -21% | [14]; at 100.0 µM -37%
active: [5]; [18] 81% | [5]; at 50.0 µM 84.3% | [6]; [18] 74% | [6]; at 50.0 µM 77.8% | [13]; [18] 71%
